PubChem BioAssay AID2069 (Sanford-Burnham Center for Chemical Genomics, 2009)
Among all 1,200 compounds or so, about 210 (18%) were called active. These entries were drawn from the full list. A number with no mark means an inactive call. Cut-off read from the data, not from the text of the source: active = inhibition above about 30%; inactive = the rest.

Assay: fluorescence readout artefact check – biochemical, HTRF, uHTS, artefact control for SUMOylation inhibitor project, confirmation (AID 2069)
Conditions: HTRF interference counterscreen, at 35 µM, active compounds read high

| SMILES | inhibition |
| --- | --- |
| Cc1ccc(NC(=O)CN2C(=O)S/C(=C/c3ccc(-c4cc(C(=O)O)ccc4C)o3)C2=O)cc1C | 37.2% (active) |
| Cc1cc2c(NC(=O)Nc3ccccc3)cccc2nn1 | -6.1% |
| O=C(O)c1cc2cccc(S(=O)(=O)N3CCOCC3)c2cc1O | 49.6% (active) |
| Cc1c(N=C2C=CC(=O)c3ccccc32)c(=O)n(-c2ccccc2)n1C | -29.4% |
| CC1CCN(C2=C(NS(=O)(=O)c3ccc(Br)cc3)C(=O)c3ccccc3C2=O)CC1 | 7.4% |
| CC1=CC(C)(C)N2C(=O)C(=Nc3ccc(O)cc3)c3cccc1c32 | -3.6% |
| Cc1[nH]n(-c2ncc(-c3ccccc3)s2)c(=O)c1C(c1ccc(Cl)cc1)C(C#N)C#N (stereo not given) | -20.6% |
| Cc1ccc(C(=O)NC2(O)C(=O)c3ccccc3C2=O)cc1C | 29.6% |
| COCCNC(=S)Nc1cccc2cnccc12 | 4.9% |
| O=C(N/N=C/c1ccc(N2CCOCC2)cc1)c1ccccc1NS(=O)(=O)c1cccs1 | 24.1% |
| CCOc1ccc(NC(=S)Nc2ccc3nsnc3c2)cc1 | 19.4% |
| CCC(NC(=O)Nc1ccc(O)cc1)(C(F)(F)F)C(F)(F)F | -9.2% |
| Brc1ccc(OCCN2CCOCC2)cc1 | -8.15% |
| Fc1cccc(Cl)c1C1Nc2cccc3cccc(c23)N1 | -14.8% |
| N=c1c(S(=O)(=O)c2ccc(Cl)cc2)cc2c(=O)n3ccccc3nc2n1Cc1ccco1 | -23.2% |
| O=C1C=C(NCc2ccccc2)c2ccccc2C1=O | -1.95% |
| COc1ccc(N2C3=C(CC4=C2CCCC4=O)C(=O)CCC3)cc1 | 18.1% |
| O=C(c1ccc2c(c1)[nH]c(=S)n1c3ccccc3nc21)N1CCN(c2ncccn2)CC1 | 11.9% |
| Cc1ccc(S(=O)(=O)NNC(=S)Nc2c(Cl)cccc2Cl)cc1 | -4.65% |
| O=C(NNC(=O)c1sc2ccccc2c1Cl)Nc1ccc(Cl)cc1 | -5% |
| Cc1ccc(C2=NN(C(=O)CCC(=O)O)C(c3cn(-c4ccccc4)nc3-c3ccc(C)cc3)C2)cc1 (stereo not given) | 23.6% |
| Cc1[nH][nH]c(=O)c1C(c1c(C)[nH][nH]c1=O)c1cn(C)c2ccccc12 | -22.4% |
| Nc1c(C(=O)Nc2ccc(Br)cc2)sc2nc(-c3ccco3)ccc12 | 28.9% |

| SMILES | inhibition |
| --- | --- |
| CCCCCC(=O)Nc1ccc(-c2cn3cccnc3n2)cc1 | 49.3% (active) |
| CCOc1ccc(N2CC(C(=O)NCc3ccc(F)cc3)CC2=O)cc1 (stereo not given) | 34.9% (active) |
| COc1cc2c(-c3ccc(O)cc3)nc3c(c(C)nn3-c3ccccc3)c2cc1OC | 9.45% |
| Cc1ccc(N2CSC3=C(C#N)C(c4cccs4)CC(=O)N3C2)cc1 (stereo not given) | -28.4% |
| N#CC1=C(SCC(=O)NC23CC4CC(CC(C4)C2)C3)NC(=O)C(C#N)C12CCCCC2 (stereo not given) | 4.6% |
| CN(C)c1ccc(NC(=O)c2sc(SCC(=O)Nc3ccc(Br)cc3)nc2N)cc1 | 8.25% |
| COc1ccccc1CNC(=O)COC(=O)c1cc(-c2ccco2)nc2ccccc12 | 12.6% |
| Cc1ccc(C2Nc3cccc4cccc(c34)N2)s1 | -32.4% |
| Cc1ccc(C(=O)Nc2ccccc2C(=O)N2CCN(c3ccccc3)CC2)cc1 | -8.05% |
| O=C(Nc1ccc2oc(-c3ccc4ccccc4c3)nc2c1)c1ccc2c(c1)OCCO2 | 8.15% |
| N#CC1=C(N)N2C(=C(C#N)C1c1ccc(Br)cc1)Nc1ccccc12 (stereo not given) | 7.05% |
| S=c1[nH]nc(-c2cc(-c3ccccc3)n[nH]2)n1/N=C/c1c(Cl)cccc1Cl | 6.95% |
| Nc1nnc(-c2cc3c(ccc4ccccc43)oc2=O)s1 | 30.1% (active) |
| CCCCCn1c(NC(=O)c2ccco2)c(S(=O)(=O)c2ccc(C)cc2)c2nc3ccccc3nc21 | 6.85% |
| Cc1cc(C)c(S(=O)(=O)/N=C2/C=C(SCC(=O)O)C(=O)c3ccccc32)cc1C | -10.7% |
| O=C(Nc1ccc2oc(-c3cccc4ccccc34)nc2c1)c1ncn[nH]1 | 16.2% |
| COc1cc(NS(=O)(=O)c2ccc(NC(=S)NC(=O)/C=C/c3ccco3)cc2)ncn1 | 25.8% |
| O=C(N/N=C/c1cc(Cl)cc([N+](=O)[O-])c1O)c1ccccc1NS(=O)(=O)c1cccs1 | 39.8% (active) |
| Oc1ccc(NC(=S)Nc2ccc(O)cc2)cc1 | 19.6% |
| Fc1ccc(-c2nc3cnccn3c2NC2CCCC2)cc1 | 57.9% (active) |
| C/C(CCc1ccco1)=N\NC(=O)CNc1cccc2ccccc12 | 22.1% |
| Cc1ccc(NC(=O)Cn2c(O)c(N=NC(=O)c3cc4ccccc4cc3O)c3ccccc32)cc1 | 8.55% |
| O=C1Nc2ccc(C(F)(F)F)cc2N2CCCC12 (stereo not given) | 5.75% |

| SMILES | inhibition |
| --- | --- |
| CC1CCN(Cc2cc(=O)oc3cc(O)c(Cl)cc23)CC1 | 50.5% (active) |
| Cc1ccc(NC(=O)Cn2nc(C(=O)Nc3ccc(C)cc3)ccc2=O)cc1 | 4.7% |
| O=C(Nc1nnc(-c2ccccc2)o1)c1nc2ccccc2s1 | 11.1% |
| CN(C)C=Nc1ccc2nc3c(cc2c1)[nH]c1ccccc13 | 53.9% (active) |
| NCCSc1c(-c2ccccc2)[nH]c2ccccc12 | 0.7% |
| CCC(=O)OCCNc1cc(Sc2nccn2C)c2nonc2c1[N+](=O)[O-] | 8.05% |
| CN(C)/C=C1\Oc2ccc3ccccc3c2C1=O | -6.85% |
| NC1=NC(c2ccc(Cl)cc2)N(c2ccc(S(N)(=O)=O)cc2)C(N)=N1 (stereo not given) | 6.2% |
| Nc1c(C(=O)NCc2ccco2)c2nc3ccccc3nc2n1CCc1ccccc1F | 15.7% |
| COC(=O)/C(=C\Nc1ccc(Cl)cc1Cl)NC(=O)c1ccc(OC)cc1 | 0.3% |
| COc1cc(C)c2c(c1C=O)Oc1c(c(C)c(O)c3c1C(O)OC3=O)OC2=O (stereo not given) | 12.4% |
| Cc1cccc(NC2=C(NCCO)C(=O)c3ccccc3C2=O)c1 | -25.1% |
| Cc1cc(C)c(S(=O)(=O)NCC23C=CC(O2)C2C(=O)N(c4ccccc4)C(=O)C23)c(C)c1 (stereo not given) | -17.5% |
| Cc1ccc(NC(=O)CCC(=O)OCC(=O)c2ccc(-c3ccccc3)cc2)cc1 | -1.75% |
| COC1=C(Nc2ccccc2)C(=O)c2ccccc2C1=O | -14.2% |
| N#Cc1sc2nc(-c3ccccc3)cc(-c3ccco3)c2c1N | 26.3% |
| Cc1ccc(-n2c(SCC(=O)N/N=C/c3ccccc3C(=O)O)nnc2-c2ccc(Cl)cc2)cc1 | 5.25% |
| Cc1nc2ccccc2c(=O)n1/N=C/c1ccc(O)c(O)c1O | 7.15% |
| Cc1c(CC(=O)N2CCN(C(=O)C3COc4ccccc4O3)CC2)c(=O)oc2c(C)c(O)ccc12 (stereo not given) | 66.6% (active) |
| Cc1ccc(C)c(S(=O)(=O)C(C#N)c2nc3ccccc3nc2N2CCCC2)c1 (stereo not given) | 1.8% |
| COc1ccc(NC(=O)C(=O)N/N=C\c2ccc(CNC(=O)C(=O)Nc3ccc(C)c(C)c3)o2)c(OC)c1 | 15.9% |
| COc1ccc(/C=C/c2nnc(NC(=O)CSc3ccc(C)cc3)s2)cc1 | 9.65% |
| CCOC(=O)c1nn(-c2ccc3c(c2)CCN3C(C)=O)cc1O | 48.8% (active) |

| SMILES | inhibition |
| --- | --- |
| COc1ccc(OC)c(S(=O)(=O)NCCc2cn3ccsc3n2)c1 | -8.15% |
| Nc1ccc2nc(-c3ccccc3)sc2c1 | 66% (active) |
| CCOC(=O)CCc1c(C)c(C#N)c2[nH]c3ccccc3n2c1=O | 2.5% |
| CN(c1ccccc1)c1cc(=O)[nH]c(=O)[nH]1 | 0.55% |
| Nc1ccc2c(c1)C/C(=C/c1ccco1)C2=O | 62.9% (active) |
| COc1cc2c(ccc3cc(OC)c(OC)c(O)c32)cc1O | 24.2% |
| COc1ccccc1/C=C/C=N/NC(=O)c1cc(-c2ccco2)[nH]n1 | 1.9% |
| Cc1ccc(NC(=S)Nc2cccc3ccccc23)cc1F | -5.85% |
| COCCn1c(N)c(C#N)c2nc3ccccc3nc21 | 43.9% (active) |
| CCOc1ccc(C(Nc2cccnc2)c2cc(Cl)c3cccnc3c2O)cc1 (stereo not given) | 14.3% |
| CCOC(=O)COc1nc(-c2ccco2)cc(-c2ccco2)c1C#N | 22.2% |
| NN1C(=O)/C(=C\c2ccco2)SC1=S | 4.75% |
| COc1ccc2c(c1)Cc1sc(NC(=O)c3ccccc3)nc1-2 | 13.9% |
| O=C(O)CCCN1C(=O)/C(=C/c2cn(-c3ccccc3)nc2-c2cccs2)SC1=S | 4.55% |
| CCC(=O)N1CCc2cc(S(=O)(=O)NC(C(=O)NCc3ccc(C)cc3)C(C)C)ccc21 (stereo not given) | -2.25% |
| CC1=C(C#N)C(=O)NC(=O)/C1=C\c1ccc(-c2cc(C)c(C)cc2[N+](=O)[O-])o1 | 9.4% |
| CC(=O)c1ccc2c(c1)C1C=CCC1C(C(=O)O)N2 (stereo not given) | 70.7% (active) |
| O=C(NC1(O)C(=O)c2ccccc2C1=O)c1c(Cl)cccc1Cl | 50.4% (active) |
| Cc1cc(=O)oc2cc(OCc3ccc(C(=O)OCC(=O)Nc4ccc(N(C)C)cc4)cc3)ccc12 | 11.7% |
| O=C1C=C(N(CCO)Cc2ccccc2)c2ccccc2C1=O | 50.4% (active) |
| Cn1c2ccc(Cl)cc2c2nc3ccccc3nc21 | 21.9% |
